Laboratory results as given in the supplement of paper PMC12067093, “Discovery and optimisation of a covalent ligand for TRIM25 and its application to targeted protein ubiquitination” (Chemical Science, 2025).
The full data set covers some 21,000 targets. This sample favours those with the largest changes.

How the values were obtained:
[1] = compound: Cc1cc(ccc1-c1ccccc1)C(=O)N1CCCN(CC1)C(=O)CCl [compound 10]; test: probe-labelled cysteine peptide fold change vs DMSO (competition) (log2 fold change); higher = less target engagement (more negative = stronger competition); conditions: THP-1, incubation time: 4 h
[2] = compound: CC1Cc2ccccc2N1C(=O)C1CCCN(C1)C(=O)CCl (mixture of isomers) [TRIM25 ligand 11 (diastereomer mixture)]; test: as above; conditions: THP-1, incubation time: 4 h

Sequence of UniProt Q9H0D6 (Q9H0D6 whole entry, looked up): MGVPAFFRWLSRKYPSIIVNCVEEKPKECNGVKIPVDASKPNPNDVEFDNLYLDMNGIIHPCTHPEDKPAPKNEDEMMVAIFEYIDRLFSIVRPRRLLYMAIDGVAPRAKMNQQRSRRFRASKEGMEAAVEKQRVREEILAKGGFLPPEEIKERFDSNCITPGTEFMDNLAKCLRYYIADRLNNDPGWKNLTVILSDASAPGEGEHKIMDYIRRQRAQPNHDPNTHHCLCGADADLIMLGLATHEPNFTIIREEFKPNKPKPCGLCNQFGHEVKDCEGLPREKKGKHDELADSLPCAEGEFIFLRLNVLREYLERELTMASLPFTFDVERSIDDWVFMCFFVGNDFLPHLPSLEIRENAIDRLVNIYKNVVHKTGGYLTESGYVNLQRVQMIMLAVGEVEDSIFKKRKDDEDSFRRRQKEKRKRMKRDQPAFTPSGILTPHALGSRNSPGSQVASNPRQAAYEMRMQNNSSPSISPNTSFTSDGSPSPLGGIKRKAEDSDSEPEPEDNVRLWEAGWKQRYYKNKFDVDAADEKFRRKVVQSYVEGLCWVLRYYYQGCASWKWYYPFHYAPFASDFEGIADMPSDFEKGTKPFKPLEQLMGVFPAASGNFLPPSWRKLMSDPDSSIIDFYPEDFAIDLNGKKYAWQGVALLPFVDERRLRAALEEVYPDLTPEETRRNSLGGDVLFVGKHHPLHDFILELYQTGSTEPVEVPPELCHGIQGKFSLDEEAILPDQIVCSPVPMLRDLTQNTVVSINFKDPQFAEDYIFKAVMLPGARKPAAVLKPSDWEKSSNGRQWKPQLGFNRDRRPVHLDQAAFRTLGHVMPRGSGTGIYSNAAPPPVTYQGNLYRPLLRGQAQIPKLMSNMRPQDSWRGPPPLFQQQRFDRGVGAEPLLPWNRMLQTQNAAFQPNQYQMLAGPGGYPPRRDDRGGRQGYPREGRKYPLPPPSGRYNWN
Sequence of UniProt O94967 (O94967 whole entry, looked up): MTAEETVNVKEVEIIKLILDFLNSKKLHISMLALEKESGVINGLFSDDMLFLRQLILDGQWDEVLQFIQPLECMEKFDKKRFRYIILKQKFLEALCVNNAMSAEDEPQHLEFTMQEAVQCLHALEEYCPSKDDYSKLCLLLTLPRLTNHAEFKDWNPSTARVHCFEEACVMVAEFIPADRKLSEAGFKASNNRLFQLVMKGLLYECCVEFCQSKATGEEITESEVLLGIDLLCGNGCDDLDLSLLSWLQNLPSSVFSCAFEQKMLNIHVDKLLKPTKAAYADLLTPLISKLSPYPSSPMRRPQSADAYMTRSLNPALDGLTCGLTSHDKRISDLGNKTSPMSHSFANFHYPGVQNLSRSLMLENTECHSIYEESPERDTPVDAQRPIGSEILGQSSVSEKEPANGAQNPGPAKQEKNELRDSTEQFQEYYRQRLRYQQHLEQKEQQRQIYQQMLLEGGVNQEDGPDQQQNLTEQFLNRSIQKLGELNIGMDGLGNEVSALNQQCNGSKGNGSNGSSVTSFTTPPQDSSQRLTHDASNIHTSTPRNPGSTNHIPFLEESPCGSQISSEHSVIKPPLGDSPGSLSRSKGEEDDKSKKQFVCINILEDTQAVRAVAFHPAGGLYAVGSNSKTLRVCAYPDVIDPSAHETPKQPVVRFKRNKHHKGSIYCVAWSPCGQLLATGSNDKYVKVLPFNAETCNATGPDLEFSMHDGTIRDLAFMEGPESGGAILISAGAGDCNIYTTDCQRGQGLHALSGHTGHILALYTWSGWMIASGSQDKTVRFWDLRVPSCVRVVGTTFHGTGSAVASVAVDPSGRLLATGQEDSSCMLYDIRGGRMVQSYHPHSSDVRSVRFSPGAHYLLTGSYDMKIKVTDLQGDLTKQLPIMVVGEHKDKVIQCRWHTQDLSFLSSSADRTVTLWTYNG
Sequence of UniProt O96019 (O96019 whole entry, looked up): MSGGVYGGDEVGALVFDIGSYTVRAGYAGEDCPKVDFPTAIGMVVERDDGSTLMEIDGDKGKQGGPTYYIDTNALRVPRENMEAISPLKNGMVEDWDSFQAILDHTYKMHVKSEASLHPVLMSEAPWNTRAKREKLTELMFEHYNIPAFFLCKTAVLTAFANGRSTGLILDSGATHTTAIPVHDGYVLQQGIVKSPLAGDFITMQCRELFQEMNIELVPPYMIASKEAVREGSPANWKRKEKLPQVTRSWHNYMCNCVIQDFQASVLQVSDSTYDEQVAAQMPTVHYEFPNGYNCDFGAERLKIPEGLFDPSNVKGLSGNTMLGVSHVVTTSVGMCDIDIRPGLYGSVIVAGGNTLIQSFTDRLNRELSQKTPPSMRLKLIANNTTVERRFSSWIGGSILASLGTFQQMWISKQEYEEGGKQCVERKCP
Sequence of UniProt O75152 (O75152 whole entry, looked up): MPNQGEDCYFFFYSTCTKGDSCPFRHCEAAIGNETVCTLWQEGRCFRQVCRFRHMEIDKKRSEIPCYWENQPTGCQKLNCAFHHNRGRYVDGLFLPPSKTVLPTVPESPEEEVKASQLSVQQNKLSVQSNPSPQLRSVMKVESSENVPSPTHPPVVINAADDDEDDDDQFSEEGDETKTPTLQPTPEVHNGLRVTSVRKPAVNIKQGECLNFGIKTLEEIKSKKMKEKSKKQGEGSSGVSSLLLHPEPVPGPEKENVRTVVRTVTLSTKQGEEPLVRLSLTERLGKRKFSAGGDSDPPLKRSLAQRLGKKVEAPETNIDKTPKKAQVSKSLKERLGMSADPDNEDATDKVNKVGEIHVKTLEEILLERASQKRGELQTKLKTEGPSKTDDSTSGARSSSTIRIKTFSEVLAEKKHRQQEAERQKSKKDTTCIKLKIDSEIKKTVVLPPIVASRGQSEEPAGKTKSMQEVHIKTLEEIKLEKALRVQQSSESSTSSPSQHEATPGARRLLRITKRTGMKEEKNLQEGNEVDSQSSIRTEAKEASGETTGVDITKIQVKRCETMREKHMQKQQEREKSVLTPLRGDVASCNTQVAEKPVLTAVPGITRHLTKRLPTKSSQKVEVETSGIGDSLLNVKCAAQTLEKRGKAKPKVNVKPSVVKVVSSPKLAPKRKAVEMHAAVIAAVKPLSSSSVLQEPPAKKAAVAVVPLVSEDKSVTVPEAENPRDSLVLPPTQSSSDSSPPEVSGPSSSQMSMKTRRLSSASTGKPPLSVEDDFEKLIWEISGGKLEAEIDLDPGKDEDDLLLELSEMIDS
Sequence of UniProt Q8N302 (Q8N302 whole entry, looked up): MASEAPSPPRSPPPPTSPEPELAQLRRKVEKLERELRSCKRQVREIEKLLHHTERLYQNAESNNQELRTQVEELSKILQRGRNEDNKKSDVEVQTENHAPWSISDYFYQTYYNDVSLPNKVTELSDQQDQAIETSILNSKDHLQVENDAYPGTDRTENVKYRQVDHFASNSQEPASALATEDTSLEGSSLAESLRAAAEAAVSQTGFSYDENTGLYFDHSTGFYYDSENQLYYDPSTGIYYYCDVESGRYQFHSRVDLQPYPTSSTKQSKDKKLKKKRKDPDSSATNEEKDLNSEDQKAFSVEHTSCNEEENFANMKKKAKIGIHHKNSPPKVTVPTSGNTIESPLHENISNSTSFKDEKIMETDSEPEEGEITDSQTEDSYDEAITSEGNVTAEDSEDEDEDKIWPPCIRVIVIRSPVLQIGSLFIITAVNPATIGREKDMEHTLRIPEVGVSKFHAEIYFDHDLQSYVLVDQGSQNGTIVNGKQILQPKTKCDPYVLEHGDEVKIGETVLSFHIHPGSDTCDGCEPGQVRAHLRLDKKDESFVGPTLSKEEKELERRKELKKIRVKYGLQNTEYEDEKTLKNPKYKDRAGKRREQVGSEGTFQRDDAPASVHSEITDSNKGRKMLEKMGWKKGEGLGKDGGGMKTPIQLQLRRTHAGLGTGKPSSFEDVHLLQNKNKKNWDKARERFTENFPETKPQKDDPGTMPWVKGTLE
Sequence of UniProt Q96ME7 (Q96ME7 whole entry, looked up): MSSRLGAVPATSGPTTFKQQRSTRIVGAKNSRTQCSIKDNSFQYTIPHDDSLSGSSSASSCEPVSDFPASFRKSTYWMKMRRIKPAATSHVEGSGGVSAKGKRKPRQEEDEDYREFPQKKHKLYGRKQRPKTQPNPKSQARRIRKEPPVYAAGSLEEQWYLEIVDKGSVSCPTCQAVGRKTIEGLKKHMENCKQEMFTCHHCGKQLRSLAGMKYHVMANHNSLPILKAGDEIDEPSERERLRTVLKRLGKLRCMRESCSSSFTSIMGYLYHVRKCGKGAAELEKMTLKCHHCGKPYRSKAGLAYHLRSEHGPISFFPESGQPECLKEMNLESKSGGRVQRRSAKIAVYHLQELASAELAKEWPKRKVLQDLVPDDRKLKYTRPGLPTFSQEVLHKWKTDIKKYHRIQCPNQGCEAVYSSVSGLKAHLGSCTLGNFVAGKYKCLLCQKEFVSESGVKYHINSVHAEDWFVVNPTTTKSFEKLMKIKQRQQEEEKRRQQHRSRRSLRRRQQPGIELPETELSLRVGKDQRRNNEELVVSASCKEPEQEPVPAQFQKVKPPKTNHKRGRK
Sequence of UniProt O43829 (O43829 whole entry, looked up): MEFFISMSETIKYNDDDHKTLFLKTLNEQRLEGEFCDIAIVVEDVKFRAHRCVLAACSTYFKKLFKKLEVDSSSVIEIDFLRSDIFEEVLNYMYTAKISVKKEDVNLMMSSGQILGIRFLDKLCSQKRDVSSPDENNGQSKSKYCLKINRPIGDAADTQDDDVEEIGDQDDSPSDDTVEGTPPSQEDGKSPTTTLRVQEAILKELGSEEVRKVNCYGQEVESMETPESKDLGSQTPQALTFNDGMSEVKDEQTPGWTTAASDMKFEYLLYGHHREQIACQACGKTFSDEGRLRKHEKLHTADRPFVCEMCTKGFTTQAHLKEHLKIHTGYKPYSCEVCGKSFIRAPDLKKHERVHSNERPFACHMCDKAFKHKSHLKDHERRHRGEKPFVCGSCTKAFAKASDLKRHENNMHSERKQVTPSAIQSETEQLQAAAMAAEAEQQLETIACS

| Target | probe-labelled cysteine peptide fold change ([1]; 10 µM) | probe-labelled cysteine peptide fold change ([1]; 50 µM) | probe-labelled cysteine peptide fold change ([2]; 10 µM) | probe-labelled cysteine peptide fold change ([2]; 50 µM) |
| --- | --- | --- | --- | --- |
| XRN2_Q9H0D6_715_HHPLHDFILELYQTGSTEPVEVPPELCHGIQGK (UniProt Q9H0D6) | -0.0366 | 0.0175 |  |  |
| ZBTB14_O43829_391_PFVCGSCTK (UniProt O43829) | 0.104 | -0.263 |  |  |
| AGGF1_Q8N302_494_CDPYVLEHGDEVK (UniProt Q8N302) |  |  | 0.0808 | 0.0697 |
| ZNF483_Q8TF39_392_IHLGDRSQKCSK (UniProt Q8TF39) | -0.0771 | -0.64 |  |  |
| WDR47_O94967_672_GSIYCVAWSPCGQLLATGSNDK (UniProt O94967) | -0.439 | -1.25 |  |  |
| ZC3H11A_O75152_588_SVLTPLRGDVASCNTQVAEK (UniProt O75152) | -0.0147 | 0.00571 |  |  |
| ZNF76_P36508_342_HHVVHTHCK (UniProt P36508) | -0.115 | -0.0476 |  |  |
| WDFY4_Q6ZS81_2352_EAEGEPDEVGVDCTQLTFFPALHESLHSEDFLELCR (UniProt Q6ZS81) | -0.125 | -0.598 |  |  |
| ACTL6A_O96019_152_LTELMFEHYNIPAFFLCK (UniProt O96019) |  |  | -0.0461 | 0.0154 |
| ZNF512_Q96ME7_540_NNEELVVSASCK (UniProt Q96ME7) | 0.0455 | 0.0373 |  |  |
| ZNF76_P36508_292_THTGERPYTCPEPHCGR (UniProt P36508) | 0.0197 | -0.0549 |  |  |
| WDR77_Q9BQA1_186_DSVFLSCSEDNR (UniProt Q9BQA1) | 0.136 | 0.227 |  |  |
| AARS_P49588_184+187_DNFWEMGDTGPCGPCSEIHYDR (UniProt P49588) |  |  | 0.105 | -0.0756 |
| ADD2_P35612_224_CIIHLHTPATAAVSAMK (UniProt P35612) |  |  | -0.0204 | -0.168 |
